In PubChem BioAssay AID1460 (National Center for Advancing Translational Sciences (NCATS), 2008):
In all, about 270,000 compounds went through this assay and about 5,800 (2.1%) were called active. About 16% were inconclusive and are not listed. Shown is part of a subset that was picked to be rich in actives. A number with no mark means an inactive call. Calls follow the shape of the dose curve; as a rule, active = well fitted inhibition curve with a large enough effect; inconclusive = small, poorly fitted or top-dose-only effect; inactive = flat fitted curve, though single readings scatter.

biological target: Microtubule-associated protein tau (Homo sapiens) (UniProt P10636); experiment: qHTS for Inhibitors of Tau Fibril Formation, Thioflavin T Binding; details: recombinant tau K18 P301L, heparin-induced fibrillization, ThT fluorescence; series mostly up to 57.4 µM; activity, negative = inhibition: at the top concentration; also: nearly all actives have a fitted effect of over 55% in size
Summary of the method: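 ThT emission at 510 nm, taken 1 hr after adding 30 uM dye, quantifies aggregates formed when 20 uM heparin acts on human tau K18 P301L for 6 hr at 37 C.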
% is scaled to controls: 0 for no effect and ±100 for the full control effect; potency is read from the fitted curve at half-maximal effect.

Microtubule-associated protein tau (Homo sapiens), sequence (P10636 561-689 P618L limits assumed): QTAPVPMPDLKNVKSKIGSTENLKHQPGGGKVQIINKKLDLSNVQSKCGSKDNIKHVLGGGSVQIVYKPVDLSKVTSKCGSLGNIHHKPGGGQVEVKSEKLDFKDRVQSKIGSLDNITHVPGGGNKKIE

| Compound | activity, negative = inhibition | Potency |
| --- | --- | --- |
| CCOC(=O)C1=C(C)NC(=O)NC1c1ccccc1 (stereo not given) | -5.11% |  |
| Cc1cccc(N2CCN(S(=O)(=O)c3ccc4[nH]c5c(c4c3)CCCCC5)CC2)c1C | 9.87% |  |
| COc1ccccc1CSc1ncc(-c2ccc([N+](=O)[O-])cc2)[nH]1 |  | 14.1 µM (active) |
| CCCOc1cccc(C(=O)Nc2cccc(NC(=O)c3ccc(C(C)(C)C)cc3)c2)c1 | -1.73% |  |
| Cc1ccccc1OCCSc1nc2ccc(NC(=O)c3ccco3)cc2s1 | 8.23% |  |
| CCN(CC)c1ccc(NC(=O)CN2CCN(CC(=O)Nc3ccc(Cl)cc3)CC2)cc1 | -12.7% |  |
| COc1ccc(S(=O)(=O)NCc2cccn2Cc2cccc(C)c2)cc1 | 10.6% |  |
| O=C(CCl)NNc1cccc(Cl)n1 |  | 14.1 µM (active) |
| O=[N+]([O-])c1c(NCCO)cc(Sc2nc3ccccc3s2)c2nonc12 |  | 12.6 µM (active) |
| COc1cccc(C(=O)NC(=O)Nc2ccc(-c3cc(C(F)(F)F)nn3-c3ccccc3)cc2)c1 | 6.06% |  |
| CCc1nc(-c2cc(S(=O)(=O)N3CCN(c4ccc(OC)cc4)CC3)ccc2OC)no1 |  | 28.2 µM (active) |
| O=C(NC(=S)Nc1ccc(S(=O)(=O)Nc2ncccn2)cc1)c1cccc(Br)c1 | 1.91% |  |
| Cc1ccc(N2C(=O)S/C(=C/c3cn(C)c4ccccc34)C2=O)cc1 | -15.5% |  |
| CCc1ccccc1NC(=O)Cn1c(=O)n(-c2cccc(C)c2)c(=O)c2c1c1cc(OC)ccc1n2C | 9.95% |  |
| Cc1nn(C(C)C(=O)Nc2ccc(C(C)C)cc2)c(=O)c2c1sc1ccccc12 (stereo not given) | 4.79% |  |
| Cc1cc(C)cc(NS(=O)(=O)c2cc3c(cc2C)NC(=O)CO3)c1 | -8.97% |  |
| Cc1ccc(-c2cc(C(=O)N/N=C/C=C/c3ccco3)c3ccccc3n2)cc1C | -8.53% |  |
| O=C(NC1CC(=O)N(c2ccc(Cl)cc2)C1)C1CCCC1 (stereo not given) | -3.22% |  |
| CCCNC(=O)c1ccc(Cn2c(SCC(N)=O)nc3ccccc3c2=O)cc1 | 6.62% |  |
| CCNC(=O)N1c2ccccc2Sc2ccccc21 | -0.283% |  |
| Cc1ccc(-c2cn3c(n2)sc2cc(C(=O)NCCCc4ccccc4)ccc23)cc1 | -0.664% |  |
| COc1ccc2nc(Nc3nc4cc5c(cc4s3)OCCO5)sc2c1 |  | 3.55 µM (active) |
| Cc1cccc(C2CC(=O)Oc3c2c(=O)n(C)c2ccccc32)c1 (stereo not given) | -0.0642% |  |
| CSC1=N/C(=C\C=C\c2cccs2)C(=O)S1 |  | 14.1 µM (active) |
| C#CCOc1ccc(C2CC(=O)Nc3c2c(C)nn3-c2nc(C)cc(C)n2)cc1 (stereo not given) | -6.86% |  |

| Compound | activity, negative = inhibition | Potency |
| --- | --- | --- |
| CC(=O)c1ccc(NC(=O)c2nc(-c3ccc(C)cc3)n3c2CCCCC3)cc1 | -9.51% |  |
| CCC(=O)Nc1cccc(-c2nc3cc(C)ccc3o2)c1 | -13.5% |  |
| CC(=O)c1ccc(NS(=O)(=O)c2ccc(-c3cc(C)no3)s2)cc1 | 0.58% |  |
| Cc1ccc(C(=O)N2CCc3cc(CNC(=O)c4ccc(Br)cc4)ccc32)cc1 | -15.5% |  |
| Cn1c(=O)n(Cc2c(F)cccc2Cl)c(=O)c2c1nc1n2CCN1c1ccc(F)cc1 | -8.2% |  |
| CC(=O)N/N=C/c1cc2c(cc1[N+](=O)[O-])OCO2 | 4.29% |  |
| COc1cc(CN(C(=O)c2ccccc2Br)c2ccccn2)cc(OC)c1OC | -13.1% |  |
| CC(=O)Oc1cccc(N2C(=O)CC(Nc3ccc(N4CCOCC4)cc3)C2=O)c1 (stereo not given) |  | 15.8 µM (active) |
| Cc1oc2cc([N+](=O)[O-])c(O)c([N+](=O)[O-])c2c1C(=O)c1ccc(Br)cc1 |  | 10 µM (active) |
| CC(C)(C)OC(=O)NCCCC1=CC2=CC(=O)C(C)(OC(=O)c3ccco3)C(=O)C2=CO1 (stereo not given) | -0.483% |  |
| CN(C)/N=C/c1cc(Cl)cc([N+](=O)[O-])c1O |  | 15.8 µM (active) |
| Cc1ccc(Cl)cc1N1CCN(S(=O)(=O)c2cc3[nH]c(=O)c(=O)[nH]c3cc2C)CC1 | 2.21% |  |
| O=C(c1ccc(Cl)cc1)c1ccc(OCC(O)CN2CCCCC2)cc1 (stereo not given) | -6.29% |  |
| Cc1ccc(Nc2ccc3cc(S(=O)(=O)N4CCCCC4)ccc3n2)cc1F | 1.9% |  |
| COc1ccc(-c2ccc(=O)n(CC(=O)Nc3ccc(Br)cc3F)n2)cc1 | -0.585% |  |
| CSc1ccc(C2C(C(=O)Nc3ccccc3)=C(C)Nc3nc4ccccc4n32)cc1 (stereo not given) | 17.8% |  |
| Cc1cc(C)cc(NC(=O)CCCc2nc(-c3ccccc3Cl)no2)c1 | 12.5% |  |
| CC(=O)Oc1cccc(N2C(=O)C3CC=C(Cl)CC3C2=O)c1 (stereo not given) | 4.98% |  |
| Cc1cc(C)cc(-n2c(SCC(=O)NCC3CCCO3)nc3c([nH]c4ccccc43)c2=O)c1 (stereo not given) | -15.4% |  |
| CC(=O)N1c2ccccc2CC1C(=O)N1CCN(c2ccc(F)cc2)CC1 (stereo not given) | -7.29% |  |
| O=C(Nc1cnccn1)c1cccnc1 | -5.4% |  |
| CCc1cccc(CC)c1NC(=O)Cn1c(=O)c(-c2cc(C)ccc2NC(C)=O)nc2ccccc21 | 0.406% |  |
| O=C(/C=C/Nc1ccccc1OC(F)(F)F)C(F)(F)F | 12.2% |  |
| CCCCN(C)c1nnc(NC(=O)Nc2ccc(Br)c(C)c2)s1 | 11.5% |  |
| Oc1ccc(CNc2ccccc2O)cc1 |  | 14.1 µM (active) |

| Compound | activity, negative = inhibition | Potency |
| --- | --- | --- |
| COCCNC(=S)Nc1cc(S(=O)(=O)N2CCOCC2)ccc1N1CCCCC1 |  | 35.5 µM (active) |
| CCOc1ccccc1N=C1NC(=O)CS1 | -1.39% |  |
| Cc1ccc(NC(=O)CN2CCC(C(N)=O)CC2)cc1[N+](=O)[O-] | 1.4% |  |
| COc1cc(/C=N/NC(=O)CCc2n[nH]c(=O)[nH]c2=O)ccc1O | -4.7% |  |
| Cc1ccc(C(=O)Nc2c(C(=O)NC(C)(C)C)oc3ccccc23)cc1 | -0.42% |  |
| CCOC(=O)CNC(=O)c1cc2c(=O)n3cccc(C)c3nc2s1 | -2.97% |  |
| COc1ccc(CCNc2ncnc3onc(-c4ccc(Cl)cc4)c23)c(OC)c1 | -0.33% |  |
| CCCCN1C(=O)/C(=C(/C#N)C(N)=O)c2ccccc21 |  | 20 µM (active) |
| CCOc1ccc(NC(=O)c2cc(S(=O)(=O)N3CCCC3)c[nH]2)cc1 | -8.62% |  |
| O=C(Nc1ccon1)c1sc2ccccc2c1Cl | -23.4% |  |
| CCOc1ccc2nc(NC(=O)c3cc([N+](=O)[O-])ccc3N3CCOCC3)sc2c1 |  | 3.16 µM (active) |
| Cc1csc2nc(COC(=O)c3ccc(NC(=O)COc4ccccc4F)cc3)cc(=O)n12 | -5.4% |  |
| Cc1ccc(C)c(N2C(=O)N(Cc3c(F)cccc3Cl)c3ccccc3S2(=O)=O)c1 | 1.5% |  |
| Cc1ccc(C)c(S(=O)(=O)n2nc(C)c(S(=O)(=O)N3CCC(C)CC3)c2C)c1 | 1.74% |  |
| COc1ccc(/C=N/N=C2/C(=O)Nc3ccccc32)cc1O |  | 10 µM (active) |
| Cc1cc(-c2n[nH]c(=S)n2/N=C/C(Br)=C/c2ccccc2)n[nH]1 |  | 12.6 µM (active) |
| O=C(Nc1cccc2ncccc12)c1ccc(-c2ccc(Cl)cc2Cl)o1 | -12.8% |  |
| O=C(Nn1c(-c2ccccc2)nc2ccccc2c1=O)c1ccc([N+](=O)[O-])cc1 | -9.95% |  |
| Cc1ccc(-c2ccc(/C=N/NC(=O)CN3CCOCC3)o2)cc1[N+](=O)[O-] |  | 15.8 µM (active) |
| COCCNc1ncnc2c1c(-c1ccccc1)cn2-c1ccc(C)c(Cl)c1 | -15.6% |  |
| CCOCCc1nn2c(=O)cc(COC(=O)CNC(=O)c3ccc(C(C)(C)C)cc3)nc2s1 | -14% |  |
| COC(=O)c1cc2occc2n1Cc1nc(-c2ccc(C)cc2)oc1C | 7.52% |  |
| COc1cc(NS(=O)(=O)c2ccc(N=Cc3c(C)[nH]n(-c4ccccc4)c3=O)cc2)nc(OC)n1 | -9.16% |  |
| Cn1sc(=O)c2cc(S(=O)(=O)NC3CC3)ccc21 |  | 12.6 µM (active) |
| CC(=O)c1ccc(NC(=O)CSc2nc(-c3ccccc3F)nc3c2c(=O)n(C)c(=O)n3C)cc1 | -4.07% |  |

| Compound | activity, negative = inhibition | Potency |
| --- | --- | --- |
| Cc1ccc2nc(CNC(=O)c3ccccc3)[nH]c2c1 | -7.98% |  |
| Cc1cc2c(cc1S(=O)(=O)CCC(=O)Nc1ccc(OC(F)(F)F)cc1)OCC(=O)N2 | -7.52% |  |
| COc1ccc(NS(=O)(=O)c2cc3c(cc2C)N(C(C)=O)CCO3)cc1 | -6.28% |  |
| Cc1oc2c(c1C(=O)N1CCOCC1)C(=O)c1ccccc1C2=O | -6.24% |  |
| CCOC(=O)c1c(N)sc(C(C)=O)c1C | -16.5% |  |
| O=C(NCCCc1ccccc1)c1ccc2c(c1)sc1nc(-c3ccc(F)cc3)cn12 | -2.4% |  |
| COc1ccc(/C=C/C(=O)c2ccc(OC)cc2O)cc1 |  | 5.01 µM (active) |
| O=C(NCc1ccc(Cl)cc1)c1ccc2c(c1)nnn2C1CCCC1 | 1.79% |  |
| COc1ccc(-c2nc3scc(CCNS(=O)(=O)c4cc(F)ccc4OC)n3n2)cc1OC | -10.1% |  |
| Cc1ccc(C)c(N2CCN(c3ccc4cc(S(=O)(=O)N5CCC(C)CC5)ccc4n3)CC2)c1 | 0.595% |  |
| CCOC(=O)c1ccccc1C(=O)N1CCOCCOCCOCC1 | -6.87% |  |
| O=C(O)Cc1sc(-c2ccc(C(=O)O)cc2)nc1-c1ccccc1 | 2.5% |  |
| C/C(=N\NC(=O)c1cccnc1)c1ccc(-c2ccccc2)cc1 | -9.51% |  |
| CCc1ccc(CNCc2c(C(=O)O)n(Cc3ccc(F)cc3Cl)c3cc(OC)ccc23)cc1 | -12.6% |  |
| O=C(CSc1cn(CC(=O)N2CCOCC2)c2ccccc12)Nc1ccccc1 | -3.17% |  |
| Cc1cc(C)c2nc(NC(=O)c3ccc4c(c3)OCO4)sc2c1 | -7.3% |  |
| COc1cc(C(CC(=O)NCCC(C)C)N2Cc3ccccc3C2=O)cc(OC)c1OC (stereo not given) | 5.25% |  |
| O=C(NC(Nc1nc2ccc([N+](=O)[O-])cc2s1)(C(F)(F)F)C(F)(F)F)c1ccccc1 | -14.9% |  |
| CCOC(=O)c1ccc(N2C(=O)c3n[nH]c(-c4ccco4)c3C2c2ccc(O)cc2)cc1 (stereo not given) | -15.9% |  |
| O=C(Nc1ccc(F)cc1)N1CCN(c2ccc(F)cc2)CC1 | -16.9% |  |
| Cc1c(C)n(Cc2ccc(Cl)cc2)c2ccc(C(=O)NCCc3ccc(S(N)(=O)=O)cc3)cc12 | -2.45% |  |
| COc1ccc(/C=N/S(=O)(=O)c2ccccc2)cc1OC | 8.82% |  |
| O=[N+]([O-])c1cc(Br)c(O)c(/C=N/Nc2nc3ccccc3s2)c1 |  | 4.47 µM (active) |
| CCC1=Nc2cc(C(=O)NCCCOC(C)C)ccc2Sc2ccc(C)cc21 | 2.21% |  |
| CCC(=O)N1c2ccccc2CC1C(=O)N1CCN(c2cccc(OC)c2)CC1 (stereo not given) | 5.58% |  |
